Test results from PubChem BioAssay (NCI).
About 79,000 compounds went through this panel and 15% of them were active in at least one assay; those are over-represented in the sample as a whole. A number with no mark means an inactive call. Activity calls are given as the source filed them. Cut-off read from the data, not from the text of the source: active = growth inhibition above about 70%; inactive = the rest.

Test: NCI Yeast Anticancer Drug Screen. Data for the mlh1 rad18 strain (AID 175)
Details: S. cerevisiae mlh1 rad18 strain growth inhibition; at 50.0 µM; active compounds read high
Outline: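 Genetically defined yeast (DNA repair-deficient) exposed to compounds; growth inhibition determined relative to vehicle.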

Compound | growth inhibition
FC(F)(F)c1ccc(C=NC23CC4CC(CC(C4)C2)C3)cc1 | -30.9%
CCOc1ccc(NC(=O)C2=C(C)NC(C)=C(C(=O)Nc3ccc(OCC)cc3)C2c2ccc(O)c(OC)c2)cc1 | -8.1%
O=c1cccc(CCc2ccccc2)[nH]1 | -16.4%
OC(C1CCCCC1)(C1CCC2(CCCCC2)CC1)C1CCCC2CCCCC21 (stereo not given) | 20.1%
O=C(CCc1ccccc1)NC(=S)Nc1cccc([N+](=O)[O-])c1 | 86% (active)
Cc1ccc(-n2cc(-c3ccc(Cl)cc3)c3c2N=CN2NC(c4cccs4)=NC32)cc1 (stereo not given) | -17.3%
COC(=O)C(N)Cc1ccc(OC)cc1 (stereo not given) | 3.75%
OC(CC1=NCCS1)(c1ccccc1)c1ccccc1 | 98.2% (active)
Oc1c(/N=N/C(=S)NCCCN2CCN(CCCNC(=S)/N=N/c3[nH]c4ccccc4c3O)CC2)[nH]c2ccccc12 | 14.9%
NCCO | -18.9%
Oc1ccccc1C=Nc1ccccc1 | -2.4%
O=C(/C=C/c1ccco1)c1ccc(O)c(C(=O)O)c1 | -2.9%
Cc1ccc(NC(=O)C(=O)CC(=O)c2c(C)n([O-])c3ccccc3[n+]2=O)cc1 | 17.4%
CCOC(=O)C/C(C)=N\NC(N)=O | 42.8%
COc1cc(NCCNCC(C)(C)C)c2ncccc2c1 | 0.5%
CCNS(=O)(=O)c1ccccc1 | 14.7%
COC(=O)/C=C/c1ccc2c(c1)CCCC2 | 24.4%
Cc1ccc(C(=O)Oc2ccccc2)cc1N=NN(C)C | -24.1%
CC[P+](C)(Cc1ccccc1)c1ccccc1 (stereo not given) | 21.3%
Cc1ccc2c(c1)nc(N)n[n+]2[O-] | -39.5%

Compound | growth inhibition
Nc1ccc2c(c1)Cc1cc(O)ccc1-2 | 4.35%
[O-]/[N+]1=[N+](\[O-])c2ccccc2CCCc2ccccc21 | -7.1%
O=S1OC(c2ccccc2)C(c2ccccc2)O1 (stereo not given) | -7.7%
O=C1c2ccccc2C(=O)N1CNc1cccc(Cl)c1 | 22.4%
Cc1cccc(NC(=O)c2c(Cl)c(Cl)c(Cl)c(Cl)c2C(=O)O)c1C | 8.95%
NC1=CCNN1 | 14.4%
Cc1cc(Cl)c(O)c(-c2cc(-c3ccc([N+](=O)[O-])cc3)c3c(N)[nH]c(=O)nc3n2)c1 | 38%
CS/C(=C/c1ccc2ccccc2[n+]1C)N1CCN(C)CC1 | -0.2%
O=C(O)/C=C/c1c(Cl)cccc1Cl | -5.8%
O=c1c(Cl)cc(Cl)cn1S(=O)(=O)c1ccc([N+](=O)[O-])cc1 | 98.9% (active)
[Cl][Pt+2][Cl].[NH-]c1ccccc1F.[NH-]c1ccccc1F | 34.4%
CN(C)c1c2c(oc(=O)c1Cl)-c1ccccc1OCC2 | -17.6%
CN1NC(=O)CC1c1ccccc1 (stereo not given) | 5.45%
O=C(Nc1ccccc1)OC1CCCC12CC2 (stereo not given) | 23.1%
CC1(C)CC(N(CCO)CCO)CC(C)(C)N1O | 5.35%
N#C/C(c1ccccc1)=[N+](/[O-])O | 13.7%
N=C(CN1CCCCC1)N1CCCCC1 | 12.6%
N#CC(c1ccccc1)[N+](=O)[O-] (stereo not given) | 22.8%
NCCNCCCCCCNC(=O)c1cccc2cc3ccccc3nc12 | -102%
O=[N+]([O-])c1ccc(OC(=S)Oc2ccc([N+](=O)[O-])cc2)cc1 | 1.8%
